Laboratory results published in PubChem BioAssay (EPA / NIEHS).
Where “and” joins values, the source holds several entries; their conditions need not be identical. Equal entries are not always repeated. Inconclusive results are not listed. More than one record can exist for a structure, and the calls need not agree. Calls of active or inactive are those of the source. How the source made its calls, unless noted: active means hit-call score of the fitted dose curve at least 0.9, where 1 is the maximum; inactive means score below 0.9.

Key:
[1] = read-out: Monokine induced gamma interferon (MIG), CXCL9 (gene 4283); assay: BSK_3C_MIG: BioMAP Diversity Plus: 3C Assay for Monokine induced gamma interferon (MIG) Biomarker Activity (AID 2283021); settings: primary human endothelial cells (HUVEC); actives raise or lower the signal;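 on AC50: MIG protein level measured by immunoassay in the treated endothelial cultures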
How it was run: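 Read-out is ELISA detection of MIG on human umbilical vein endothelial cells, taken 24 h after dosing. Gain or loss of signal was scored relative to DMSO controls using bidirectional curve fitting.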

[2] = biological target: human Vitamin D Receptor (VDR), VDR (gene 7421) (UniProt P11473); assay: ATG_VDR_TRANS: Attagene TRANS-FACTORIAL HepG2 Assay for human Vitamin D Receptor (VDR) (AID 2283022; active means hit-call score of the fitted dose curve at least 0.9, where 1 is the maximum)
human Vitamin D Receptor (VDR), VDR (gene 7421), sequence (P11473 whole entry, looked up): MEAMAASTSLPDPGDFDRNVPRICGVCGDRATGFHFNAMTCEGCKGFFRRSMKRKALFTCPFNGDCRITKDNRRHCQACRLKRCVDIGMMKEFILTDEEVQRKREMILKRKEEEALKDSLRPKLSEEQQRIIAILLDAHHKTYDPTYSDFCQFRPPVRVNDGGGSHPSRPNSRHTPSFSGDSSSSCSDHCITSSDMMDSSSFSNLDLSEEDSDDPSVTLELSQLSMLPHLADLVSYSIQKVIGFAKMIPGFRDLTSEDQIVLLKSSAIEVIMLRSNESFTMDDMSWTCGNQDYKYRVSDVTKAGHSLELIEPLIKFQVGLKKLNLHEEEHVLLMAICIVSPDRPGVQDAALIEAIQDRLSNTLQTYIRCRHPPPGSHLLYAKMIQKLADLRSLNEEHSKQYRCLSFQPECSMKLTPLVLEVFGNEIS
How it was run: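 Multiplexed TRANS reporter in HepG2; 24 h treatment; reporter mRNA by RT-PCR plus capillary electrophoresis; upregulation scored relative to DMSO.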

[3] = BSK_3C_SRB: Viability Assessment in the BioMAP Diversity Plus: 3C Assay (AID 2283023); settings: primary human endothelial cells (HUVEC);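 further: fitted both ways against DMSO so a hit may be signal rise or drop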
How it was run: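 Overt cytotoxicity is gauged in parallel confluent HUVEC cultures by SRB total-protein staining at the time of biomarker measurement, 24 h after dosing. Gain or loss of signal is fitted versus DMSO.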

[4] = read-out: Matrix Metallopeptidase 1 (MMP1), MMP1 (gene 4312); assay: BSK_BE3C_MMP1: BioMAP Diversity Plus: BE3C Assay for Matrix Metallopeptidase 1 (MMP1) Biomarker Activity (AID 2283024); settings: primary human bronchial epithelial cells; actives raise or lower the signal
How it was run: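 Human bronchial epithelial cells (BE3C system) exposed to compound for 24 h; MMP1 then quantified by ELISA. Activity was fitted in both directions relative to DMSO.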

[5] = BSK_3C_Vis: BioMAP Diversity Plus: 3C Assay for Morphology Visualization (AID 2283025); settings: primary human endothelial cells (HUVEC);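 further: fitted both ways so gain or loss versus DMSO counts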;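 on AC50: light microscopy image of cell morphology used as background control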
How it was run: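 Chemicals were added to primary human umbilical vein endothelium, cells were incubated 24 h, and morphology was then visualized by light microscopy. Gain or loss of signal was fitted bidirectionally relative to DMSO.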

[6] = read-out: Pselectin, SELP (gene 6403); assay: BSK_4H_Pselectin: BioMAP Diversity Plus: 4H Assay for Pselectin Biomarker Activity (AID 2283026); settings: primary human endothelial cells (HUVEC); actives raise or lower the signal
How it was run: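 ELISA read-out of P-selectin on human umbilical vein endothelium after 24 h of dosing. Values derive from bidirectional fitting relative to DMSO. Parallel SRB protein staining flagged overt cytotoxicity.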

[7] = BSK_4H_SRB: Viability Assessment in the BioMAP Diversity Plus: 4H Assay (AID 2283027); settings: primary human endothelial cells (HUVEC);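 further: cells exposed to compound for 24 h before staining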;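 on AC50: curves fitted both ways versus DMSO so AC50 may be loss or gain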
How it was run: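 Absorbance at 560 nm of SRB-stained total protein served as the viability read-out in confluent primary human umbilical vein endothelium 24 h after chemical treatment. Curves were fitted bidirectionally against DMSO as negative control.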

[8] = read-out: Thrombomodulin, THBD (gene 7056); assay: BSK_3C_Thrombomodulin: BioMAP Diversity Plus: 3C Assay for Thrombomodulin Biomarker Activity (AID 2283029); settings: primary human endothelial cells (HUVEC); actives raise or lower the signal
How it was run: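 Read-out is ELISA of thrombomodulin on human umbilical vein endothelium 24 h after chemical dosing. Gain or loss of signal is scored relative to DMSO. Overt cytotoxicity is checked in parallel cultures by sulforhodamine B staining.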

[9] = read-out: Urokinase-type plasminogen activator receptor (uPAR), PLAUR (gene 5329); assay: BSK_4H_uPAR: BioMAP Diversity Plus: 4H Assay for Urokinase-type plasminogen activator receptor (uPAR) Biomarker Activity (AID 2283030); settings: primary human endothelial cells (HUVEC); actives raise or lower the signal
How it was run: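 Endpoint derived via bidirectional curve fitting against DMSO baseline; readout was ELISA detection of uPAR on umbilical vein endothelial cells at 24 h post-treatment, with SRB-stained parallel cultures assessing cytotoxicity.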

[10] = BSK_BE3C_SRB: Viability Assessment in the BioMAP Diversity Plus: BE3C Assay (AID 2283028); settings: primary human bronchial epithelial cells;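 on AC50: fitted both ways so AC50 may mark signal gain or loss versus DMSO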
How it was run: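 SRB total-protein staining (0.1%, after TCA fixation) of chemically dosed human bronchial epithelial primary cells at 24 h; DMSO serves as the negative control for bidirectional curve fitting.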

Measured: AC50

CC(=O)Nc1ccccc1O
not listed: [10]
inactive: all other assays above

O=[N+]([O-])c1cc(C(F)(F)F)ccc1Cl
not listed: [2] | [10]
inactive: all other assays above

CC1COc2ccccc2N1C(=O)C(Cl)Cl (stereo not drawn)
active: [3] 7.57 µM | [5] 5.21 µM | [6] 4.69 µM | [7] 2.79 µM
inactive: [1] | [2] | [8] | [9]

Nc1cc([N+](=O)[O-])ccc1Cl
not listed: [10]
inactive: all other assays above

C=C(C)C(=O)O[C@H]1C[C@@H]2CC[C@@]1(C)C2(C)C
active: [1] 34.7 µM | [3] 13.8 µM | [4] 20 µM | [5] 12.5 µM | [6] 11.3 µM | [7] 10.9 µM | [9] 9.5 µM
inactive: [2] | [8]

BrC1CCC(Br)C(Br)CCC(Br)C(Br)CCC1Br (stereo not drawn)
active: [3] 4.73 µM | [4] 1.16 µM | [5] 8.03 µM | [6] 2.57 µM | [7] 4.73 µM | [9] 4.6 µM
inactive: [1] | [2] | [8]

CC(C)Oc1ccccc1O
not listed: [2] | [10]
inactive: all other assays above

CCn1c2ccccc2c2cc(N)ccc21
active: [5] 8.8 µM | [6] 1.23 µM | [9] 0.152 µM
not listed: [2] | [10]
inactive: all other assays above

OC[C@H]1O[C@H](O[C@]2(CCl)O[C@H](CCl)[C@@H](O)[C@@H]2O)[C@H](O)[C@@H](O)[C@H]1Cl
not listed: [5] | [10]
inactive: all other assays above

CC[Si](OC(C)=O)(OC(C)=O)OC(C)=O
not listed: [5]
inactive: all other assays above

Cc1ccc2n[nH]nc2c1
not listed: [2]
inactive: all other assays above

O=C(O)c1cn(C2CC2)c2cc(N3CCNCC3)c(F)cc2c1=O
not listed: [2]
inactive: all other assays above

C#C[C@]1(O)CC[C@H]2[C@@H]3CCC4=Cc5oncc5C[C@]4(C)[C@H]3CC[C@@]21C
active: [3] 3.97 µM | [5] 37.5 µM | [6] 35.2 µM | [7] 7.33 µM | [9] 3.97 µM
inactive: [1] | [4] | [8]

O=C(O)C[C@H](O)C[C@H](O)/C=C/c1c(C2CC2)nc2ccccc2c1-c1ccc(F)cc1
active: [3] 0.0713 µM | [5] 3.47 µM | [6] 0.152 µM | [7] 0.847 µM
not listed: [10]
inactive: all other assays above

N#Cc1ccc(CC(=NNC(=O)Nc2ccc(OC(F)(F)F)cc2)c2cccc(C(F)(F)F)c2)cc1
not listed: [2] | [10]
inactive: all other assays above

CCCCC(CC)COCCC#N (stereo not drawn)
not listed: [10]
inactive: all other assays above

CNC[C@H](O)c1cccc(O)c1
inactive: all assays above

CCCCC(CC)COC(=O)/C=C\C(=O)OCC(CC)CCCC (stereo not drawn)
not listed: [10]
inactive: all other assays above

CCCCC/C=C/C=C/C=O
active: [1] 36.5 µM | [3] 31.1 µM | [5] 37.4 µM | [6] 27.1 µM | [7] 30.5 µM | [9] 35.6 µM
inactive: [4] | [8]

CC(C)c1ccc(C(C)C)cc1
inactive: [1] | [4] | [8]
active: [3] 30.5 µM | [5] 37.8 µM | [6] 31 µM | [7] 30.7 µM | [9] 30.9 µM

CC1CCC(C(C)CS)CC1S (stereo not drawn)
active: [1] 36.9 µM | [3] 20 µM | [4] 36.6 µM | [5] 37.1 µM | [6] 23.9 µM | [7] 30.9 µM | [9] 36.4 µM
inactive: [2] | [8]

c1ccc2sc(SN(C3CCCCC3)C3CCCCC3)nc2c1
inactive: [1] | [7] | [8] | [9]
active: [3] 6.8 µM | [4] 6.54 µM | [5] 8.8 µM | [6] 5.21 µM

Nc1cc([N+](=O)[O-])ccc1O
active: [4] 0.15 µM
inactive: [1] | [3] | [4] | [6] | [7] | [8] | [9]

CCCCCCCCCCCCCCCCCC(=O)OCC(CC)CCCC (stereo not drawn)
inactive: all assays above

COc1cc(C=O)ccc1OC(=O)C(C)C
not listed: [5] | [10]
inactive: all other assays above

O=C1CCCCCCCCCCCCCCO1
inactive: [1] | [2] | [4]
active: [3] 27.1 µM | [5] 14.4 µM | [6] 27.6 µM | [7] 27.4 µM | [10] 9.72 µM | [8] 20 µM | [9] 23.7 µM

CCCCCCCCC=O
not listed: [10]
inactive: all other assays above

CCC(=O)OCc1ccccc1
not listed: [5] | [10]
inactive: all other assays above

CC(=O)/C=C/C1=C(C)CCCC1(C)C
not listed: [10]
inactive: all other assays above

C=C[Si](OCC)(OCC)OCC
not listed: [10]
inactive: all other assays above

O=C=NC1CCC(CC2CCC(N=C=O)CC2)CC1 (stereo not drawn)
active: [5] 37.5 µM
not listed: [10]
inactive: all other assays above

O=P(c1ccccc1)(c1ccccc1)c1ccccc1
not listed: [2] | [10]
inactive: all other assays above

Cc1ccc(Nc2ccc(O)c3c2C(=O)c2ccccc2C3=O)cc1
not listed: [10]
inactive: all other assays above

O=C(O)c1ccc([N+](=O)[O-])cc1
not listed: [10]
inactive: all other assays above

CN(CCOc1ccc(CC2SC(=O)NC2=O)cc1)c1ccccn1 (stereo not drawn)
active: [6] 1.12 µM | [9] 11.6 µM
not listed: [2]
inactive: all other assays above

COC(=O)c1ccc(C)cc1
inactive: all assays above

O=C1OC2(c3cc(Br)c(O)c(Br)c3Oc3c2cc(Br)c(O)c3Br)c2c(Cl)c(Cl)c(Cl)c(Cl)c21
active: [1] 16.3 µM | [3] 3.57 µM | [4] 0.546 µM | [5] 8.63 µM | [6] 2.19 µM | [7] 3.51 µM | [10] 0.608 µM | [8] 13.2 µM | [9] 1.34 µM
inactive: [2]

CCCCCCCCCC=O
not listed: [2] | [10]
inactive: all other assays above

Cc1cc(C2(c3cc(C)c(O)cc3C)OS(=O)(=O)c3ccccc32)c(C)cc1O
not listed: [2] | [5] | [10]
inactive: all other assays above

CCc1c(C)cc(N)c(CC)c1N
not listed: [2] | [10]
inactive: all other assays above

CC(c1cc2ccccc2s1)N(O)C(N)=O (stereo not drawn)
inactive: [2]

CC(C)=CCC[C@](C)(O)[C@@H]1CC=C(C)CC1
inactive: [2]

O=C1C(c2[nH]c3ccc(S(=O)(=O)O)cc3c2O)=Nc2ccc(S(=O)(=O)O)cc21
inactive: [2]

OC1OC[C@@H](O)[C@H](O)[C@H]1O (stereo partly drawn)
not listed: [2] | [5]
inactive: all other assays above

CC(=O)[C@H]1CC[C@H]2[C@@H]3CC=C4C[C@@H](O)CC[C@]4(C)[C@H]3CC[C@]12C
active: [3] 11.1 µM and 7.02 µM
not listed: [2] | [5] | [10]
inactive: all other assays above

CC(C)(COC(=O)c1ccccc1)COC(=O)c1ccccc1
inactive: [1] | [4] | [8] | [9]
active: [3] 26.8 µM | [5] 38.9 µM | [6] 31.7 µM | [7] 23.2 µM

C[Si](O[Si](C)(C)C)O[Si](C)(C)C
inactive: [2]

CN(C)CCCN
inactive: [2]

CC(C)(C)c1cc(CCC(=O)NN)cc(C(C)(C)C)c1O
inactive: [2]

CC1=CCC(O)(C(C)C)CC1 (stereo not drawn)
inactive: [2]

CC(=O)O[C@]1(C(C)=O)CC[C@H]2[C@@H]3C[C@H](C)C4=CC(=O)CC[C@]4(C)[C@H]3CC[C@@]21C
active: [4] 5.07 µM
not listed: [2] | [10]
inactive: all other assays above

CC(=O)OCCC(C)CC(C)(C)C (stereo not drawn)
not listed: [2] | [5] | [10]
inactive: all other assays above

CC(=O)OCc1ccc2c(c1)OCO2
inactive: [2]
